This is part of a sample that, as a whole, favours compounds with a hit. Of some 79,000 tested, about 15% had one in any assay. Rule as the data show it: active = growth inhibition above about 70%; inactive = the rest.
Tests used:
[1] = NCI Yeast Anticancer Drug Screen. Data for the rad50 strain (AID 155);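 also: 0% = growth of vehicle-only cultures of the same strain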; conditions: S. cerevisiae rad50 strain growth inhibition; at 50.0 µM; stronger effect = higher value
Outline: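 Vehicle-treated cultures provide the reference for the growth inhibition reported for compound-exposed, repair-deficient yeast.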

[2] = NCI Yeast Anticancer Drug Screen. Data for the mec2-1 strain (AID 157); conditions: S. cerevisiae mec2-1 strain, at 50.0 µM, stronger effect = higher value
Outline: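 Vehicle-treated cultures served as reference for growth inhibition of compound-exposed mec2-1 yeast.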

[3] = NCI Yeast Anticancer Drug Screen. Data for the sgs1 mgt1 strain (AID 161);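 also: 0% = growth of cultures given vehicle only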; conditions: S. cerevisiae sgs1 mgt1 strain, at 50.0 µM, stronger effect = higher value
Outline: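 Inhibition of yeast growth, normalised to vehicle-treated controls, is reported for a strain bearing genetic alterations in DNA damage repair.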

[4] = NCI Yeast Anticancer Drug Screen. Data for the cln2 rad14 strain (AID 165);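 also: 0% = growth equal to vehicle treated cultures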; conditions: S. cerevisiae cln2 rad14 strain, at 50.0 µM, stronger effect = higher value
Outline: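 Each compound was tested on cln2 rad14 yeast. Inhibition of growth was calculated against vehicle-exposed controls.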

[5] = NCI Yeast Anticancer Drug Screen. Data for the bub3 strain (AID 167); conditions: S. cerevisiae bub3 mutant strain, at 50.0 µM, stronger effect = higher value
Outline: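 Mutant yeast screening strain plus compound; vehicle-treated cultures serve as the 0% inhibition reference.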

[6] = NCI Yeast Anticancer Drug Screen. Data for the mlh1 rad18 strain (AID 175); conditions: S. cerevisiae mlh1 rad18 strain growth inhibition; at 50.0 µM; stronger effect = higher value
Outline: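 Vehicle-treated cultures served as the reference for growth inhibition in a yeast strain carrying DNA damage repair alterations exposed to each compound.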

Measured: growth inhibition

CS(=O)(=O)OC1COC(c2ccccc2)OC1C1OC(c2ccccc2)OCC1OS(C)(=O)=O (stereo unspecified)
inactive: [1] -26.7% | [2] -3.85% | [3] -31.9% | [4] -4% | [5] -0.9% | [6] -7.25%

COC1CC(OC2CCC3(C)C(=CCC4C3C(OC(C)=O)C(OC(=O)CC(C)C)C3(C)C(C(C)=O)CCC43O)C2)OC(C)C1OC1CC(OC)C(OC2CC(OC)C(OC3OC(C)C(OC4OC(CO)C(O)C(O)C4O)C(OC)C3O)C(C)O2)C(C)O1 (stereo unspecified)
inactive: [1] 2.4% | [2] 5.2% | [3] 16.4% | [4] 21.6% | [5] -7.45% | [6] -38.4%

CSC#CC(Sc1c(Cl)c(Cl)c(Cl)c(Cl)c1Cl)=C(Sc1c(Cl)c(Cl)c(Cl)c(Cl)c1Cl)Sc1c(Cl)c(Cl)c(Cl)c(Cl)c1Cl
inactive: [1] 2.55% | [2] -0.8% | [3] -1.7% | [4] -3.6% | [5] -0.6% | [6] -15.5%

Cc1c2cnccc2c(CO)c2[nH]c3ccccc3c12
inactive: [1] 11.6% | [2] -10.2% | [3] 8.2% | [4] 4.6% | [5] -10.9% | [6] 59.7%

CCc1ccccc1O
inactive: [1] 6.1% | [2] -7.6% | [3] 3.3% | [4] -25% | [5] -11.7% | [6] 1.4%

Cc1nc(C)c(N2CCN(CN)CC2)c(=O)[nH]1
inactive: [1] -45.2% | [2] -32.8% | [3] -48% | [4] 30.6% | [5] 14.3% | [6] -72.3%

NNC(=O)C(=O)N/N=C1\CCCC1C(=O)CCC(=O)Nc1cccc(Cl)c1 (stereo unspecified)
inactive: [1] -35.5% | [2] -33.4% | [3] -32.3% | [4] -1.65% | [5] -24.1% | [6] -30.9%

Cc1ccccc1N=Nc1c(-c2ccccc2)nn(C(=O)CC(=O)Nc2cccc(Cl)c2)c1-c1ccccc1
inactive: [1] 60.9% | [2] 21.6% | [3] 55.5% | [4] 34.3% | [5] 68% | [6] 41.5%

C#CC(C)(C)Nc1ccccc1
inactive: [1] -10.8% | [2] 2.9% | [3] -6.6% | [4] -6.2% | [5] -4.95% | [6] 4.9%

CC(C)(CO)C(O)C(=O)NCCO (stereo unspecified)
inactive: [1] 14.8% | [2] -0.15% | [3] 6.05% | [4] 5.15% | [5] 3.3% | [6] -10.4%

CCCCC(c1nc2c(c3c1CCCC3)CCCC2)C(O)(C(F)(F)F)C(F)(F)F (stereo unspecified)
inactive: [1] 13.1% | [2] 7% | [3] 10.2% | [4] -4.15% | [5] -2.1% | [6] 16.4%

Cc1ccc(S(=O)(=O)Nc2cccc3c(=O)[nH]cnc23)cc1
inactive: [1] 1.6% | [2] -13.8% | [3] 1.2% | [4] -37.2% | [5] 10.3% | [6] 18.8%

O=C1CC=NC(=S)N1
inactive: [1] -0.6% | [2] 7% | [3] 8.75% | [4] 7.95% | [5] -2.7% | [6] 28.4%

CC(C)(C)/C=N/Nc1ccc([N+](=O)[O-])cc1[N+](=O)[O-]
inactive: [1] 26.4% | [2] 15.1% | [3] -0.05% | [4] -40.2% | [5] 11.7% | [6] -13.3%

COc1c(OC)c(C2(O)C(=O)N(C)c3ccccc32)c2c(c1C1(O)C(=O)N(C)c3ccccc31)OCO2 (stereo unspecified)
inactive: [1] 4.25% | [2] 1.7% | [3] -14.9% | [4] 1.2% | [5] 3.05% | [6] 22.9%

CCC(=O)N(C)c1ccccc1
inactive: [1] 22.4% | [2] 6.3% | [3] 0.75% | [4] 12.2% | [5] -0.35% | [6] -23.4%

CSc1ncc(CO)c(Nc2ccc(F)cc2)n1
inactive: [1] -12.7% | [2] 8.7% | [3] -16.4% | [4] -20% | [5] -14.9% | [6] -23.4%

Cc1cc(=O)oc2cc3c(cc12)Oc1ccccc1O3
inactive: [1] -6.85% | [2] -11.2% | [3] -0.95% | [4] 3.5% | [5] 5.8% | [6] -5%

CC(C)c1sc([S-])n[n+]1-c1ccccc1
inactive: [1] 10.2% | [2] -0.65% | [3] -9.5% | [4] -15.4% | [5] -4.3% | [6] 7%

O=C1C2=C(c3ccccc31)C(c1ccc(F)cc1)N1C(=O)CCSC1=N2 (stereo unspecified)
inactive: [1] 45.1% | [2] 19.1% | [3] 63% | [4] 40.1% | [5] 48.6% | [6] 56.1%

Cc1cc(C)c2c(=O)cc(-c3cccc(F)c3)[nH]c2n1
inactive: [1] 1.35% | [2] -0.65% | [3] -28.2% | [4] 3.8% | [5] -1.3% | [6] -26.1%

O=C1CCCC1Sc1ccccn1 (stereo unspecified)
inactive: [1] -14.4% | [2] -11.5% | [3] -29.6% | [4] -8.5% | [5] -7.15% | [6] -32.2%

CCOC(=O)Nc1cc([N+](C)(C)C)ccc1OCCOc1ccc([N+](C)(C)C)cc1
inactive: [1] -0.4% | [2] 5.35% | [3] -8.4% | [4] -8.8% | [5] -1.65% | [6] 28.6%

COc1ccc(COCC[C@H](C)OC2OC(CO)C(O)C(O)C2O)cc1 (stereo partly specified)
inactive: [1] 13.9% | [2] -8.75% | [3] -12.9% | [4] -6.2% | [5] 5.25% | [6] -71%

NC(=S)N/N=C1/C(=O)N(c2ccccc2)C(=O)C1C(=O)Nc1ccccc1 (stereo unspecified)
inactive: [1] 46.2% | [2] 16.8% | [3] 38% | [4] 0.9% | [5] -0.25% | [6] 39.1%

C/C(=N/NC(=S)Nc1cccc(Cl)c1)c1cccc(/C(C)=N\NC(=S)Nc2cccc(Cl)c2)n1
inactive: [1] 47% | [2] 46% | [3] 62.6% | [4] 20.3% | [5] 62.4% | [6] 56.9%

C=CCCCCCCCCC(=O)OC1CCCCC1
inactive: [1] -9.25% | [2] 0.2% | [3] 11.1% | [4] -23.1% | [5] 15.4% | [6] 6.15%

[Cl][Pd][Cl].[NH-]CC1(C[NH-])CCCCC1
inactive: [1] 3.5% | [2] -1.1% | [3] 3.75% | [4] -64.2% | [5] 7.7% | [6] 5.95%

N#Cc1c(=O)[nH]c(=O)n2c1[nH]c1ccccc12
inactive: [1] 14.7% | [2] 19.3% | [3] 11.9% | [4] -32.4% | [5] 12.1% | [6] 8.15%

CO/N=C1\C(C)(C)C(C)(C)C(C)(C)C1(C)SS(=O)(=O)O (stereo unspecified)
inactive: [1] 23.6% | [2] 19.1% | [3] 12.6% | [4] 17.6% | [5] 20.8% | [6] 29.9%

CCc1ccc(C(=O)O)o1
inactive: [1] -9% | [2] -12.1% | [3] -7.35% | [4] 7.8% | [5] 12.7% | [6] 12.3%

CCNC(=O)c1cc2ccccc2cc1O
inactive: [1] 1.4% | [2] -6.85% | [3] -6.5% | [4] -46% | [5] -15.7% | [6] 6.55%

CC(=O)OCCNc1ccccc1
inactive: [1] -5.05% | [2] 0.2% | [3] 10.2% | [4] -5% | [5] -2.75% | [6] 20.3%

Nc1cc(CO)cc(Nc2c3ccccc3nc3ccccc23)c1
inactive: [1] 26.8% | [2] 7.35% | [3] -30.8% | [4] -6.95% | [5] 0.65% | [6] 48.5%

CC(C)N(C(=O)C12C3C4C5C3C1(C(=O)N(C(C)C)C(C)C)C5C42)C(C)C (stereo unspecified)
inactive: [1] 16.5% | [2] 17.4% | [3] 12.2% | [4] 1% | [5] 19.9% | [6] 14.4%

CN(CCCn1ccnc1[N+](=O)[O-])CCCn1ccnc1[N+](=O)[O-]
inactive: [1] -28.1% | [2] -12.6% | [3] -0.35% | [4] 3.85% | [5] -5.05% | [6] 11.6%

C(=C/c1ccccc1)/CNCCNC/C=C/c1ccccc1
inactive: [1] 46.1% | [2] 22.6% | [3] 40.8% | [4] 35% | [5] 35.3% | [6] 47.5%

O=C(O)COCC(=O)N(CCOCCN(Cc1ccccc1)C(=O)COCC(=O)O)Cc1ccccc1
inactive: [1] -18.4% | [2] 0.75% | [3] 7.25% | [4] 26.6% | [5] 0.7% | [6] 4.1%

COC(=O)CC12CCCC(C)(CC(=O)N1)C2 (stereo unspecified)
inactive: [1] 16.4% | [2] 1.25% | [3] 12.5% | [4] 15.8% | [5] -4% | [6] -0.5%

COc1cc2cccc(N=Cc3cccc(OC)c3OC(C)C)c2cc1OC
inactive: [1] -20.9% | [2] -13.2% | [3] 11.6% | [4] 16.1% | [5] -4.6% | [6] -8.6%

CCN(CC)CCNc1ccccc1
inactive: [1] -0.45% | [2] -13% | [3] -8.55% | [4] -48.4% | [5] -4.9% | [6] 14.7%

Source: PubChem BioAssay (NCI)
